Data on 42 sequences can be found in PMC7819943, “Rice protein-binding microarrays: a tool to detect cis-acting elements near promoter regions in rice”.

The full ranking holds about 39,000 sequences; the median of “fluorescence intensity (a.u.)” is about 4,300, and the highest 2% start at about 39,000. The entries come from a sample that favours the highest values as a whole.

This experiment has as its target T1, OsSMF1 (Oryza sativa, UniProt Q6ZLB0 1-436).
T1 sequence: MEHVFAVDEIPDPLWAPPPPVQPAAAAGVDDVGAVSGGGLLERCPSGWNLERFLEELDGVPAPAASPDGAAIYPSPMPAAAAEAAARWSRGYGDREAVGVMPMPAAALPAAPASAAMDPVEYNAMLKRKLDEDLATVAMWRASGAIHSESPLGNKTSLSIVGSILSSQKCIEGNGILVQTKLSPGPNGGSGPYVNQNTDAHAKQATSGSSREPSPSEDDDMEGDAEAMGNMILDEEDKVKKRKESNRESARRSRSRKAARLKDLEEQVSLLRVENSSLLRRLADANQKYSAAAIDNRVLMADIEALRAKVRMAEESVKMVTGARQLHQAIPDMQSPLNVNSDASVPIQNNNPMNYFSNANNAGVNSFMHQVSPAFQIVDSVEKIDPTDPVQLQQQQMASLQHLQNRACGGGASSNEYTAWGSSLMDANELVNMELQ
The experiment in a line: protein-binding microarray (RPBM); PBS, 2% BSA, 51.3 ng/ul salmon testes DNA, 50 uM zinc acetate, 200 nM TF, 25 C, 1 h; high values mean tight binding. Conditions: protein: recombinant; tags: N-terminal polyhistidine and DsRed monomer fusion (pET32a); chain copies: 2; label: CyDye5-dUTP incorporated in the synthesized complementary strand; 3' TTTTT single-stranded linker to array surface; dsDNA, one strand shown. A digest of the protocol: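 Transcription factors were made in E. coli BL21-CodonPlus as N-terminal fusions to a polyhistidine tag and DsRed, then purified on Ni–NTA. After primer extension with Cy5-dUTP and blocking with 2% BSA, a custom Agilent array was exposed for 1 h at 25 °C to 200 nM protein in PBS, 2% BSA, salmon testes DNA and 50 µM zinc acetate. Washed arrays were scanned on an Axon 4000B, and the binding signal is per-feature fluorescence intensity in arbitrary units.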
Regarding “ACCAGCCACGTAGGCGCCACGTCAGCTAAAACCGCCTTCACGGAGTCACCTAGTGCAG”, the binding signal was 19900 fluorescence intensity (a.u.). With “CGTTGGCGTCCACCACGGCCACCGCCACGCCGCTCGTGTTCGGAGTCACCTAGTGCAG”, the binding signal is 4420 fluorescence intensity (a.u.). For the sequence “GCAAGCAAAGAAAGTTGTCATCATCCCAATCCTCCTCCGCCGGAGTCACCTAGTGCAG”, the binding signal is 4050 fluorescence intensity (a.u.). Consider “TTTTGGTCATTTTACCATATGACTTTGTTTTGGTAATTTGCGGAGTCACCTAGTGCAG”, for which the binding signal is 3210 fluorescence intensity (a.u.).

On to “CCACGCGCTCTATAAGTAGACGGCTCTTCGGCGCGTGTCACGGAGTCACCTAGTGCAG”, for which the binding signal is 3400 fluorescence intensity (a.u.). In the case of “CTTCAGGGTCTAGTCTTTTCAAACCATCGGAGTTATCGTCCGGAGTCACCTAGTGCAG” it was 3530 fluorescence intensity (a.u.); in that of “TCCCTTGTCGACACATGCGTGTCAGCTCCAGGTTTATAACCGGAGTCACCTAGTGCAG”, 6370 fluorescence intensity (a.u.); in that of “ACTAGGATGTCACAACAGCCAAACCATCCATATACTGCCACGGAGTCACCTAGTGCAG”, 3170 fluorescence intensity (a.u.). In the case of “GAATAGCTGCTTGTTAACTAGGGATTAGAGGTGGGGTTTTCGGAGTCACCTAGTGCAG” it was 17400 fluorescence intensity (a.u.); in that of “CTCTTCTCCACCTCAACATTTAGCCGGCTTATAGCTACTACGGAGTCACCTAGTGCAG”, 3960 fluorescence intensity (a.u.).

As to “CGCCATGGGAGCACTCCCCATCTTGTCCTCTACCGCCGCGCGGAGTCACCTAGTGCAG”, the binding signal is 3250 fluorescence intensity (a.u.). Consider “CTTCAGTCCTCGGCCCATTCTCCCTTCCTTTCAGCTGGCTCGGAGTCACCTAGTGCAG”, for which the binding signal is 45600 fluorescence intensity (a.u.).

Consider “AAAATATATTACTACCTCCGTTTCATATTATAAGACTTTCCGGAGTCACCTAGTGCAG”, for which the binding signal is 65400 fluorescence intensity (a.u.). Regarding “AATAAATAGGCCTGACGTGAGGCCCACTCGCCACGTCAGCCGGAGTCACCTAGTGCAG”, the binding signal is 44900 fluorescence intensity (a.u.).

In the case of “GGGTGATTGAATCCTTGTCATCTAGTGTAAGGCATCTTTCCGGAGTCACCTAGTGCAG”, the binding signal is 4510 fluorescence intensity (a.u.). On to “CAAATGTTCTTTTGACGTATATGACCACATATTTGCAGTACGGAGTCACCTAGTGCAG”, for which the binding signal is 3520 fluorescence intensity (a.u.).

Turning to “TGCTATGCTATGGCAAGAACATCTTGAGCCATGACATCATCGGAGTCACCTAGTGCAG”, the binding signal is 4390 fluorescence intensity (a.u.). Take “TCCCTTGACGGTTTTGGCTGACGTGGCGCCTAGGTGGCTACGGAGTCACCTAGTGCAG”: the binding signal was 30000 fluorescence intensity (a.u.). Turning to “GGATCCGGGCATCTGGCTGCCCCGCCGCCACTCCGCCTAGCGGAGTCACCTAGTGCAG”, the binding signal is 3330 fluorescence intensity (a.u.). In the case of “CGACCGACCCTCGCCCGCCCACCGCCGTCACTCTCGTCTGCGGAGTCACCTAGTGCAG”, the binding signal is 3920 fluorescence intensity (a.u.). For “ACATCCGAGAGACTAGGCCGACAAATCACCACCGACACGTCGGAGTCACCTAGTGCAG”, the binding signal is 5890 fluorescence intensity (a.u.). For “ATCTTCTTCTTCATCGCTGTGCAGCTACACACTCTCACTGCGGAGTCACCTAGTGCAG”, the binding signal is 3180 fluorescence intensity (a.u.). Consider “TCCTTCAAGAATCCTATACTTCTTAAATCAGGAACATAATCGGAGTCACCTAGTGCAG”, for which the binding signal is 8910 fluorescence intensity (a.u.). With “GCTATTTATCTCATATGATGTCTTGGATGTTGTGTAGAAACGGAGTCACCTAGTGCAG” the figure was 40600 fluorescence intensity (a.u.). “TGCAGGGACGATCTGATGGACAGCTCGGATTCGTCCCACACGGAGTCACCTAGTGCAG”: the binding signal was 3190 fluorescence intensity (a.u.).

Consider “CCCGAAGCGGATTCGCGCACGGAAACCCACAGTCGATTCTCGGAGTCACCTAGTGCAG”, for which the binding signal is 3590 fluorescence intensity (a.u.). For the sequence “GTCATGGATCAAATCATCATGTATATCATCCGTCGTCGTGCGGAGTCACCTAGTGCAG”, the binding signal is 3180 fluorescence intensity (a.u.). As to “AAGAACGCCTTCGCGTGGGCCGCCGTCATCGGGATGTGGACGGAGTCACCTAGTGCAG”, the binding signal was 3220 fluorescence intensity (a.u.). As for “GTGGTGCTACAGTAAATATTTGCTAATGATAGATTAATTACGGAGTCACCTAGTGCAG”, the binding signal was 7300 fluorescence intensity (a.u.). On to “ACTGACATCGAGGCCCCACGTGTCAGTGACCCAGTTCTTTCGGAGTCACCTAGTGCAG”, for which the binding signal is 13400 fluorescence intensity (a.u.). Turning to “AGTGCTAGTCATCACTGTATTAGATTTAGGAATCTCTTCTCGGAGTCACCTAGTGCAG”, the binding signal is 3600 fluorescence intensity (a.u.). In the case of “ACGGTCACGGTCCGGCCGCTCTACACGTACGTAGTACGTGCGGAGTCACCTAGTGCAG”, the binding signal is 25100 fluorescence intensity (a.u.). With “AGTTCATTATCATCATGTAATGAATCATCATGAATCCAAACGGAGTCACCTAGTGCAG” the figure was 3280 fluorescence intensity (a.u.); with “AGCAAGCAAAGCCGAAGAATTGTTACACGGCCAAAGTGGACGGAGTCACCTAGTGCAG”, 41200 fluorescence intensity (a.u.); with “CCCTGTCCTGAAACGCCGTGACGGCTTCTCCTTCTCCCTCCGGAGTCACCTAGTGCAG”, 8960 fluorescence intensity (a.u.). Take “AAAAGATTCGTCTCGCAATTTACACGTAACCTGTGTAATTCGGAGTCACCTAGTGCAG”: the binding signal is 7350 fluorescence intensity (a.u.). In the case of “GGGCTCCCTCCACCGCCGCCTCCGCCACCGCCTCGCCGCCCGGAGTCACCTAGTGCAG”, the binding signal is 3150 fluorescence intensity (a.u.). Consider “ATAATCTTCAGAGATCTCCTTGCCTGAAGTGTCTTATGTTCGGAGTCACCTAGTGCAG”, for which the binding signal is 42500 fluorescence intensity (a.u.). As for “AAATTGCCACGTAAGTGCCATGTCATATGAAGACCGAGTCCGGAGTCACCTAGTGCAG”, the binding signal is 17800 fluorescence intensity (a.u.). Turning to “CGCCTCCGTGGACCCGGTCCACGGGGAGATTACACCTTCACGGAGTCACCTAGTGCAG”, the binding signal is 57600 fluorescence intensity (a.u.). In the case of “TTTTCTTCTGTTCGTGTGCGTGCTCGCGCCTTTCTTGCTTCGGAGTCACCTAGTGCAG” it was 4250 fluorescence intensity (a.u.); in that of “AGCACACATACTAGTACTATATGACAAGTCCACGGAGAGCCGGAGTCACCTAGTGCAG”, 3760 fluorescence intensity (a.u.).
